Records with an inconclusive call do not appear. Entries that show only a call come without a potency. Values without a mark were called inactive. Calls of active or inactive are those of the source. The call rests on the fitted dose curve; in most records, active means well fitted cell-killing curve with a large enough effect in the repeat runs; inconclusive means weak or mixed curves, or effect the other way; inactive means flat fitted curve, though single readings scatter.

The nature of this assay: qHTS RealTime-Glo MT Cell Viability Assay in HepG2 cells - 0 hour (AID 1224889). Further: nearly all actives have a fitted effect of over 50% in size. To be noted: RealTime-Glo luminescence; series mostly up to 76.8 µM. An excerpt:
U.S. Tox21 Program National Center for Advancing Translational Sciences [NCATS] NIH Chemical Genomics Center [NCGC] U.S. Environmental Protection Agency [EPA] National Institutes of Environmental Health Sciences [NIEHS] National Toxicology Program [NTP] U.S. Food and Drug Administration [FDA] Tox21 Assay Overview: Measure of cell viability is critical in the cell-base assay. Analysis of cell viability is necessary for the characterization of cell responses to cytotoxic drugs and environmental stress. A RealTime-Glo MT Cell Viability Assay to monitor cell viability in real time of continues cell culture during 40 hours of compound treatment was used to screen Tox21 10K library compounds in HepG2 cells. The RealTime-Glo MT Cell Viability Assay is a nonlytic, homogeneous, bioluminescent method to measure cell viability in real time using a simple, plate-based method. The assay involves adding NanoLuc luciferase and a cell-permeant prosubstrate to cells in culture. Viable cells reduce the proprietary prosubstrate to generate a substrate for NanoLuc luciferase. This substrate diffuses from cells into the surrounding culture medium, where it is rapidly used by the NanoLuc Enzyme to produce a luminescent signal. The signal correlates with the number of viable cells, making the assay well suited for cytotoxicity studies.
Tox21 Assay Protocol Summary: The mixture of HepG2 cell suspension and reagents were dispensed at 600cells/6 ul/well in 1536-well tissue culture treated black solid bottom plates using a Multidrop dispenser. After the assay plates were incubated at a 37 C/5% CO2 incubator for 5 hours, 23 nL of compounds dissolved in DMSO, positive and negative controls was transferred to the assay plate by a pintool work station. The plates were incubated at 37 C for 40 hours. The luminescence intensity were measured at 0h, 8h, 16h, 24h, 32h and 40h time points using ViewLux plate reader during compound treatment.
On the technique in general: In qHTS, concentration-response curves come from the screen itself.
For the compound `Cc1cc(Br)ccc1NC(=O)CCl`, the Potency entry is “inactive”.

For the compound `C/C(=C\c1ccc(C(=O)O)cc1)c1ccc2c(c1)C(C)(C)CCC2(C)C`, the Potency result is “inactive”.

On to `CCOc1nc(F)cc2nc(S(=O)(=O)Nc3c(Cl)cccc3C(=O)OC)nn12`, for which the Potency entry was “inactive”.

For `C=C[Si](C)(C)Cl`, the activity change, negative = cytotoxicity was -16.4% [at 6.97 µM].

On to `CCN(CCC#N)c1ccc(N=Nc2ccc([N+](=O)[O-])cc2)cc1`, for which the Potency result is “inactive”.

For `CCn1c2ccccc2c2ccccc21`, the Potency entry is “inactive”.

On to `O=C(c1ccccc1)c1ccc(Cl)cc1`, for which the Potency result was “inactive”.

Consider `O=C1c2ccccc2C(=O)c2c(Cl)cccc21`, for which the Potency entry was “inactive”.

For `COCCC(=O)OC`, the Potency entry was “inactive”.

For `c1ccc2occc2c1`, the Potency result is “inactive”.

Regarding `CC(C=O)c1ccccc1` (stereo not given), the Potency entry is “inactive”.

Consider `Cc1ccc2n[nH]nc2c1`, for which the Potency result was “inactive”.

For the compound `COc1cccc(-c2ccc(/C=C\CN3CCCCCC3)cc2Cl)c1`, the Potency result is “inactive”.

On to `CC/C=C(\C)C=O`, for which the Potency entry was “inactive”.

Take `CCCCCc1ccc(O)cc1`: the Potency result was “inactive”.

For `Nc1cc([N+](=O)[O-])cc(Cl)c1O`, the Potency result is “inactive”.

In the case of `CC(C)(C)c1cc(CCC(=O)OCCSCCOC(=O)CCc2cc(C(C)(C)C)c(O)c(C(C)(C)C)c2)cc(C(C)(C)C)c1O`, the Potency entry is “inactive”.

With `CC(C)=NNC(N)=S`, the Potency entry was “inactive”.

Regarding `C=CC(=O)OCCOC1C2CCC1C1CC=CC12` (stereo not given), the activity change, negative = cytotoxicity is 5.34% [at 15.8 µM].

As to `CCCCCCCCCCCC(=O)Cl`, the Potency result was “inactive”.

For `CCC1(C)C(=O)N(Cl)C(=O)N1Cl` (stereo not given), the Potency entry was “inactive”.

As for `O=C1CCC/C=C\CCCCCCCCCC1`, the Potency result was “inactive”.

Turning to `O=C(Nc1ccc([N+](=O)[O-])cc1)Nc1ccc([N+](=O)[O-])cc1` (tested in a mixture with another compound), the Potency entry was “inactive”.

For the compound `c1ccc(-c2ccc(C(c3ccccc3)n3ccnc3)cc2)cc1` (stereo not given), the Potency entry was “inactive”.

`COc1ccc(OC)c(N=Nc2c(O)ccc3ccccc23)c1`: the Potency entry is “inactive”.

For `Cc1c(Cl)c(=O)oc2cc(O)ccc12`, the Potency entry is “inactive”.

With `Cc1ccc(C2OC[C@@H]3OC(c4ccc(C)cc4)O[C@H]([C@H](O)CO)[C@@H]3O2)cc1` (stereo not given in full), the Potency entry is “inactive”.

For the compound `CC(=O)[C@]1(O)Cc2c(O)c3c(c(O)c2[C@@H](O[C@H]2C[C@H](N)[C@H](O)[C@H](C)O2)C1)C(=O)c1ccccc1C3=O`, the Potency entry is “inactive”.

For the compound `Nc1c(Br)cc([N+](=O)[O-])cc1Br`, the Potency result is “inactive”.

Consider `CCc1cccc(C)c1N(C(=O)C(=O)O)C(C)COC` (stereo not given), for which the Potency result was “inactive”.

Take `CCN(CC)c1ccc(C=O)cc1`: the Potency result is “inactive”.

As for `CCOC(=O)C1=NN(c2ccc(Cl)cc2Cl)C(C)(C(=O)OCC)C1` (stereo not given), the Potency result was “inactive”.

Turning to `COc1c(Br)cc(Br)c(C)c1Br`, the Potency result was “inactive”.

Take `CCC(C)(C)c1ccc(CC(C)CN2C[C@@H](C)O[C@@H](C)C2)cc1` (stereo not given in full): the Potency entry is “inactive”.

For the compound `CC(C)(c1ccc(Oc2ccc(N)cc2)cc1)c1ccc(Oc2ccc(N)cc2)cc1`, the Potency entry is “inactive”.

As to `COc1cc(OC)nc(NC(=O)NS(=O)(=O)Nc2ccccc2C(=O)N(C)C)n1`, the Potency result was “inactive”.

For `ClC(c1ccccc1)(c1ccccc1)c1ccccc1`, the Potency entry is “inactive”.

Turning to `C=CC(=O)OCC(Br)CBr` (stereo not given), the Potency entry is “inactive”.

As to `Nc1ccc2c(S(=O)(=O)O)cccc2c1S(=O)(=O)O`, the Potency entry was “inactive”.

As for `Cc1ccc2sc3cccc(C)c3c2c1`, the Potency entry was “inactive”.
